# Test results published in PubChem BioAssay (NCI).
# About 83,000 compounds went through this panel and 20% of them were active in at least one assay; those are over-represented in the sample as a whole.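 The endpoint reported here, percent growth, reads 100 for growth as untreated, 0 for no net growth and -100 for all cells dead.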 A number with no mark means an inactive call. The source made the active and inactive calls. The calls were made as follows: active = growth percent below 10; inactive = the rest.
# System: MDA-MB-468 breast
# Assay: NCI-60 one-dose screen, 48 h (100 = growth as untreated, 0 = no growth, -100 = all killed)
# Details: 10 µM unless noted
row,Compound,growth
1,Cc1cc(C(NC(=O)CCCCCNc2cccc3c2C(=O)N(C2CCC(=O)NC2=O)C3=O)c2ccc3c(c2)OC(F)(F)O3)c(O)c2ncccc12 (stereo unspecified),69%
2,COc1cc(OC)c(C(=O)/C=C/c2ccc(C(F)(F)F)cc2)c(OC)c1,46.3%
3,O=C(NCc1cccnc1)c1ccc([N+](=O)[O-])o1,69.5%
4,OB(O)c1cccc(-c2nc3ccc4[nH]ncc4c3c3c2CCCC3)c1F,55.3%
5,CCN(CC)CCOc1ccc(C2=C(c3ccccc3)CCc3cc(OC)ccc32)cc1,-44.2% (active)
6,COc1ccc(CCN2C(=O)CCC3=C2CCCC3=O)cc1OC,105%
7,CSc1nc2c(c(=O)n1C)CN(Cc1ccccc1)C(=O)CN2,71.3%
8,CC(=O)[C@@H]1CC[C@]2(C(N)=O)CC[C@]3(C)[C@H](CC[C@@H]4[C@@]5(C)CCCNC(C)(C)[C@@H]5CC[C@]43C)[C@@H]12,82.2%
9,O=C(Nc1ccccc1O)c1ccc(CNC(=O)c2ccsc2Nc2ccnc(C(F)(F)F)c2)cc1,-17.2% (active)
10,FC(F)(F)c1ccc2c(Nc3cccc(C4CC(c5ccccc5)=NN4c4ccc(Cl)cc4)c3)ccnc2c1 (stereo unspecified),47.4%
11,N#CC(C(=O)/C(=N/NC(=O)c1ccccc1O)C(C#N)c1ccccc1)c1ccccc1 (stereo unspecified),67.1%
12,Cc1nc2ccccc2c(/C=C/c2ccccc2)c1C(=O)/C=C/c1ccc(Cl)cc1,19.4%
13,NS(=O)(=O)c1ccc(CCn2c(-c3ccc(C(=O)O)cc3)nc(-c3ccccc3)c2-c2ccccc2)cc1,112%
14,COC(=O)c1ccc(NC(=O)CCl)cc1,83.2%
15,CC(=O)N/C(=C1/OC(C(O)C(O)C(O)CO)CN1C)[P+](c1ccccc1)(c1ccccc1)c1ccccc1 (stereo unspecified),106%
16,CN1CCN(c2nc(-c3csc(-c4ccccc4)n3)cc3ccccc23)CC1,-71.9% (active)
17,O=C(O)c1cccnc1Br,102%
18,O=S(=O)(Nc1ccc(-n2cnc3cc(-c4ccc(O)cc4)ccc32)cc1)C1CC1,111%
19,COc1ncc2cc1NS(=O)(=O)c1cccc(c1)C(=O)NCC1=CC=C(S1)c1ncnc3c1SC2=C3C,-34.5% (active)
20,CS(=O)(=O)c1ccc(-n2nc(-c3ccc(Br)cc3)c3ccccc3c2=O)cc1,100%
21,CCN(Cc1ccc(CN(CC)C(=O)C(Br)Br)cc1)C(=O)C(Br)Br,17.6%
22,CN1CCN(c2cc(Nc3cc(C4CC4)[nH]n3)nc(Nc3ccc(CC(=O)NCc4cccc(F)c4)cc3)n2)CC1,98.8%
23,COc1ccc(-c2nn(-c3cccc(Cl)c3)cc2-c2cc(-c3cccs3)[nH]c(=S)n2)cc1,67.8%
24,Cc1ccc(Cc2cnc(NC(=O)c3ccc4noc(-c5ccccc5)c4c3)s2)cc1,91%
25,Clc1ccc2c(NCCCNc3nc(-n4ccnc4)nc4ccccc34)ccnc2c1,53.3%
26,O=C(Nc1ccc(-n2ccc3c(NC(=O)c4ccccc4)nccc32)cc1)c1ccc(Cl)c(C(F)(F)F)c1,-9.71% (active)
